Experimental data reported in the supplement of paper PMC12024424.
Counter-ions that a name gives are not always drawn.

Tested on: Staphylococcus aureus Sa2 (MRSA, cystic fibrosis isolate)
Assay: growth reduction vs untreated control (OD550); higher = stronger antibacterial activity
Conditions: 0.1 mM; 24 h
Method: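 Single-dose screen of the MedChem Express Drug Repurposing Library (0.1 mM, 1% DMSO) against planktonic MRSA S. aureus Sa2 (CF isolate) in TSB in 96-well plates, 37 °C aerobic, 24 h. Assays were run in triplicate and repeated twice.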

Compound	growth reduction [%]
O/N=c1\cc(-c2cc3sccc3cn2)oc2ccc(CCCN3CCOCC3)cc12 [Foliglurax (monohydrochloride)]	100
Nc1ccn([C@@H]2O[C@H](CO)[C@@H](O)C2(F)F)c(=O)n1 [Gemcitabine]	100
Cc1cc([C@H](C)Nc2nccc(N3C(=O)OC[C@@H]3[C@@H](C)F)n2)ncc1-c1ccnc(C(F)(F)F)c1	100
CCCCCCCCCCCC1=C(O)C(=O)C=C(O)C1=O [Embelin]	100
C[C@H]1Cc2c([nH]c3cc(Cl)c(F)cc23)[C@@]2(N1)C(=O)Nc1ccc(Cl)cc12 [Cipargamin]	100
O=C1NCCN1CCN1CCC(c2cn(-c3ccc(F)cc3)c3ccc(Cl)cc23)CC1 [Sertindole]	93.6
Cn1ncc(Cl)c1-c1cc(C(=O)N[C@H](CN)Cc2cccc(F)c2)sc1Cl [Afuresertib]	100
O=C(CCCCCCNC(=O)c1cnc(N(c2ccccc2)c2ccccc2)nc1)NO [Ricolinostat]	100
Clc1ccc(CO/N=C(\Cn2ccnc2)c2ccc(Cl)cc2Cl)c(Cl)c1 [Oxiconazole nitrate]	100
O=C(Nc1ccccc1)c1ccccc1O [Salicylanilide]	91.4
O=C(Nc1ccc(F)cc1)c1cnc(SCc2cc(OC(F)(F)F)ccc2B(O)O)nc1	100
Cc1cc(-c2nc(CN3CCNCC3)no2)cc2c1C(=O)N(Cc1ccc(OC(F)(F)F)cc1)C2	100
Cn1c(O)c(C2=c3ccccc3=NC2=O)c2ccccc21 [Meisoindigo]	100
CN(C)C(=O)/C=C/CNCCOc1ccc(/C(=C(/CC(F)(F)F)c2ccccc2)c2ccc3[nH]nc(F)c3c2)cn1	100
CCC(c1ccccc1)c1c(O)c2ccccc2oc1=O (stereo not given) [Phenprocoumon]	94.6
CN[C@H]1CN(c2ccc3c(=O)c(C(=O)O)cn(-c4nccs4)c3n2)C[C@@H]1OC [Voreloxin (Hydrochloride)]	100
CNC(=O)c1ccc(Nc2ncc(C(F)(F)F)c(NCc3nccnc3N(C)S(C)(=O)=O)n2)cc1 [Defactinib]	96.2
COc1ccc(CN2CCN(C(c3ccc(F)cc3)c3ccc(F)cc3)CC2)c(OC)c1OC [Lomerizine dihydrochloride]	100
Cc1c2c(nn1C)CSCc1cc(n(C)n1)CSc1cc(c3ccccc3c1)OCCCc1c(C(=O)O)n(C)c3c-2c(Cl)ccc13	100
C[C@@H](O[C@H]1OCCN(Cc2n[nH]c(=O)[nH]2)[C@H]1c1ccc(F)cc1)c1cc(C(F)(F)F)cc(C(F)(F)F)c1 [Aprepitant]	98.2

Compound	growth reduction [%]
Cc1ccc2c(=O)c3cccc(CC(=O)O)c3oc2c1C [Vadimezan]	100
CN1CC[C@@H](NC(=O)Nc2ccc(C#N)cc2)C[C@@H]1c1nc2ccccc2[nH]1 [Glasdegib]	100
CC1(C)S[C@@H]2[C@H](NC(=O)[C@H](N)c3ccccc3)C(=O)N2[C@H]1C(=O)OCOC(=O)[C@@H]1N2C(=O)C[C@H]2S(=O)(=O)C1(C)C [Sultamicillin (tosylate)]	100
Cc1c(Cl)cccc1Nc1ccccc1C(=O)O [Tolfenamic Acid]	100
Nc1ccc2cc3ccc(N)cc3nc2c1 [Proflavine (hemisulfate)]	100
Clc1ccc(C(c2ccccc2Cl)C(Cl)Cl)cc1 (stereo not given) [Mitotane]	100
Cc1ccc(Sc2ccccc2N2CCNCC2)c(C)c1 [Vortioxetine (hydrobromide)]	100
CC(C)COc1ccc(CNC(=O)N(Cc2ccc(F)cc2)C2CCN(C)CC2)cc1 [Pimavanserin]	100
O=C(Nc1ccc([N+](=O)[O-])cc1Cl)c1cc(Cl)ccc1O [Niclosamide]	99.8
Cc1ccc(NC(=O)C2(c3ccc4c(c3)OC(F)(F)O4)CC2)nc1-c1cccc(C(=O)O)c1 [Lumacaftor]	92.9
CC(C)(O)c1ccccc1CC[C@@H](SCC1(CC(=O)O)CC1)c1cccc(/C=C/c2ccc3ccc(Cl)cc3n2)c1 [Montelukast (sodium)]	100
CC(=O)Oc1cc(C)c(OC(C)=O)c2ccccc12 [Vitamin K4]	95.5
CCCCN(CCCC)C(=O)CN1C[C@H](c2ccc3c(c2)OCO3)[C@@H](C(=O)O)[C@@H]1c1ccc(OC)cc1 [Atrasentan (hydrochloride)]	100
CC[C@@]1(O)C[C@H](O[C@H]2C[C@H](N(C)C)[C@H](O[C@H]3C[C@H](O)[C@H](O[C@H]4CCC(=O)[C@H](C)O4)[C@H](C)O3)[C@H](C)O2)c2c(cc3c(c2O)C(=O)c2c(O)cccc2C3=O)[C@H]1C(=O)OC [Aclacinomycin A hydrochloride]	100
Fc1ccc(C(c2ccc(F)cc2)N2CCN(C/C=C/c3ccccc3)CC2)cc1 [Flunarizine (dihydrochloride)]	94.4
Cc1cccc(Nc2ccccc2C(=O)O)c1C [Mefenamic acid]	97.3
CCN(CC)CCOc1ccc(/C(=C(/Cl)c2ccccc2)c2ccccc2)cc1 [Enclomiphene (citrate)]	100
Cc1noc(-c2ccc(-c3ccc(C4(C(=O)O)CC4)cc3)cc2)c1NC(=O)O[C@H](C)c1ccccc1	100
O=c1[nH]cnc2c1cnn2[C@@H]1O[C@H](CO)[C@@H](O)[C@H]1O [Allopurinol riboside]	99.9
C[C@H](Nc1cc(-c2cnn(C)c2)cc(Nc2cnccn2)n1)c1ccc(F)cc1 [Ilginatinib]	100
